Assay results from PubChem BioAssay AID1508649 (National Center for Advancing Translational Sciences (NCATS), 2021).
Hit rate of the full screen: of about 43,000 compounds, about 830 (1.9%) were called active. Another 30% or so got no clear call; they are omitted. What follows is part of a selection rich in actives, with near analogues and random picks from the rest. A number with no mark means an inactive call. Rule for the calls: active = clear falling dose curves in both reporters; inconclusive = both reporters move, but less clearly or upward; inactive = either reporter flat; the % is the NLuc reporter signal.

test: Cell-based coincidence reporter assay to measure PMP22 gene transcription in S16 Pmp22-F2sN cells - Primary screen; conditions: S16 Pmp22-F2sN Schwann cells (luciferase reporters placed in the Pmp22 gene), FLuc/NLuc coincidence luminescence, 24 h; series mostly up to 57.5 µM; activity change, negative = inhibition: at the top concentration
Text: Assay Provider: Jim Inglese Ph.D. National Center for Advancing Translational Science, National Institutes of Health, Rockville, MD CMT is a heterogeneous group of neurological disorders that affect approximately 1 in 2,500 people. In particular, the most common form of CMT, CMT1A is genetically linked to the duplication of the PMP22 gene which leads to Schwann cell overexpression, thus manifesting itself as a typical case of dose-sensitive diseases. To identify small molecule compounds that can mediate the expression of PMP22 we developed a phenotypic assay screening strategy by utilizing genome editing techniques to construct Schwann cell lines containing novel reporter technology to monitor the transcriptional or translational regulation of PMP22. For high sensitivity we use a bioluminescent reporter system embedded in the 3' UTR of the PMP22 gene (S16(c9) Pmp22-F2sN) to identify compounds that inhibit gene expression. […] We can further discriminate the effect of all transcriptionally active molecules on PMP22 translation or stability with an assay that incorporates a short NLuc peptide (HiBiT) at the C-terminus of expressed PMP22 (S16(f8) PMP22-HiBiT) allowing alpha complementation and luminescence detection of membrane-associated PMP22 protein. These assays were screened against the NCATS Sytravon Library Collection. Miniaturization of these assays to 1536-well plate format for quantitative high throughput screening (qHTS) yielded rich data sets immediately from the qHTS assay (S16(c9) Pmp22-F2sN), when compared with data from a cell viability assay (Cell TiterGlo) to identify compounds that decreased the output signals through cellular toxicity to streamline the selection process of actives for subsequent characterization using the HiBiT assay (S16(f8) PMP22-HiBiT).
Cell-based coincidence reporter assay to measure PMP22 gene transcription in S16 Pmp22-F2sN cells PROTOCOL TABLE (format as described by Inglese J, Shamu CE and Guy RK. 2007) SEQUENCE No. (e.g., 1, 2, 3, etc.); […] (e.g., Cells, Incubation, Reagent, etc.); VALUE and DESCRIPTION. 1. Cells. Add 500-1,000 cells in 4 uL in growth media (DMEM High Glucose, No Phenol Red media + 10% heat-inactivated FBS + 1% Pen/Strep supplemented media) per well into Greiner 1536-well white/solid bottom high base, TC-treated plates. 2. Compounds. Library compounds and controls added at 23nL per well, transferred by Pin Tool. 3. Incubation. Incubate plates at 37C, 5% CO2, 95% RH for 24 h. 4. Reagent. Add 3.5uL Nano-Glo Dual-Luciferase Reporter Assay System reagent 1: Lysis and FLuc reagent per well of Greiner 1536-well plates. 5. Incubation. Incubate plates at room temperature for 10 min., protect from light. 6. Detector. FLuc luminescence measured using CCD-based camera (Viewlux). 7. Reagent. Add 3.5uL Nano-Glo Dual-Luciferase Reporter Assay System reagent 2: Stop&Glo reagent per well of Greiner 1536-well plates. 8. Incubation. Incubate plates at room temperature for 10 min., protect from light. 9. Detector. NLuc luminescence measured using CCD-based camera (Viewlux). NOTES (numbers refer to Sequence numbers above; values are from representative experiments) 6. Luminescence Read #1 (FLuc): Clear filter; Exposure = 10 sec, Gain = High, Speed = Slow, Binning = 2X 9. Luminescence Read #2 (NLuc): Clear filter; Exposure = 1 sec, Gain = High, Speed = Slow, Binning = 2X REFERENCES: 1. Inglese J, Shamu CE and Guy RK, Reporting data from high throughput screening of small molecule libraries, Nature Chemical Biology, 2007, 3(8): 438-441. doi.org/10.1038/nchembio0807-438 2. Yasgar A, Shinn P, Jadhav A, Auld DS, Michael S, Zheng W, Austin CP, Inglese J and Simeonov A, Compound Management for Quantitative High-Throughput Screening. J. Assoc. Lab. Auto., 2008, 13: 79-89. doi: 10.1016/j.jala.2007.12.004
% is set by controls: 0 for no effect and ±100 for the full control effect; potency is the fitted concentration of half-maximal effect.

Compound | activity change, negative = inhibition [%] | Potency
COc1ccccc1CNC(=O)Cn1nc(C)c2nn(-c3ccc(Cl)cc3)c(C)c2c1=O | -3.87 | 
Cc1noc(/C=C/N(C)C)c1S(=O)(=O)N1CCCC(C(=O)Nc2cccc(F)c2)C1 (centres undefined) | -12.4 | 
CC(CNC(=O)c1nnc(Cc2cccc(F)c2)o1)c1ccccc1 (centres undefined) | -15.6 | 
COc1ccc(S(=O)(=O)Nc2cc3c(C(=O)OC(C)C)c(C)oc3c3ccccc23)cc1 |  | 11.3 µM (active)
COc1ccc(-c2nc(S(=O)(=O)c3ccccc3)c(N3CCCCC3)o2)cc1 | -26.4 | 
Cc1ccc(NC(=O)c2nc(S(=O)(=O)Cc3cccc(C)c3)ncc2Cl)cc1 |  | 4.22 µM (active)
Cc1cc2oc(C(=O)N(Cc3ccc(Cl)cc3)Cc3ccco3)c(C)c2cc1Cl | -4.49 | 
CCOC(=O)Cc1ccc(NC(=O)Nc2c[nH]c(=O)[nH]c2=O)cc1 | 8.78 | 
Cc1ccccc1NC(=O)CCOc1ccccc1 | 3.36 | 
Cc1ccc2nc(COc3cccc(NC(=O)Nc4ccc(C)c(Cl)c4)c3)cc(=O)n2c1 | -3.59 | 
CC1=C(C(=O)OCc2ccc(C)cc2)C(c2ccccc2Cl)CC(=O)N1 (centres undefined) | 14 | 
Cc1ccc(CCNC(=O)c2nnc(Cc3cccc(F)c3)o2)cc1 | -14.3 | 
COc1cccc(NC(=O)N(Cc2cn(C)c3ccccc23)C2CCCCCC2)c1 |  | 10.6 µM (active)
CCCCn1c(=N)c(S(=O)(=O)c2ccccc2)cc2c(=O)n3cccc(C)c3nc21 | -13.2 | 
CCn1cc(C(=O)NCc2ccc(C)cc2)c(=O)c2cc(S(=O)(=O)N3CCc4ccccc4C3)ccc21 | 0.357 | 
O=C(CSc1oc(-c2ccc(F)cc2)nc1S(=O)(=O)c1ccc(Br)cc1)NC1CCCCC1 | 0.395 | 
CCOC(=O)C1CCN(C(=O)CSc2c3c(nc4ccc(Cl)cc24)CCCC3)CC1 |  | 18.9 µM (active)
O=C(NCc1ccccc1Cl)c1cccn1-c1nnc(N2CCCCC2)s1 | -13.1 | 
COc1ccc(-c2onc(C)c2C)cc1S(=O)(=O)NCC1CCN(Cc2cccc(F)c2)CC1 |  | 14.1 µM (active)
CCOC(=O)c1[nH]c(C)c(CCC(=O)N2CCN(c3ccccc3)CC2)c1C | -2.38 | 
Cc1ccc(F)cc1NC(=O)CCSc1nc(-c2ccco2)cc(C(F)(F)F)n1 | 9.36 | 
Cc1ccc(C(=O)N2c3ncnn3C3(CCCCC3)[C@@H]3CCCC[C@@H]32)cc1 | -3.73 | 

Compound | activity change, negative = inhibition [%] | Potency
CC1CCN(CCCNC(=O)CN2C(=O)CSc3ccc(S(=O)(=O)N4CCCCC4)cc32)CC1 | -33 | 
CCOc1ccc(CNCc2c(C(=O)O)c(C)n(Cc3cccc(OC)c3)c2C)cc1OC | -23.9 | 
CCC(=O)Nc1ccc(C)cc1-c1nc2ccccc2n(Cc2ccccc2)c1=O | 1.15 | 
CC(=O)N1CCCc2cc(S(=O)(=O)N3CCCC(C(=O)NCc4ccc(Cl)cc4)C3)ccc21 (centres undefined) | -50.4 | 
O=C(Nc1ccc(F)cc1F)c1ccc2c(=O)n3c(nc2c1)CCCCC3 | -12.8 | 
O=C(CSc1nccn1Cc1ccc(F)cc1)NCc1ccccc1 | 0.174 | 
CCOC(=O)c1ccc(NC2=CC(c3ccc(OCC)cc3)N(c3ccc(C(=O)OCC)cc3)C2=O)cc1 (centres undefined) | -0.625 | 
CCC1=Nc2cc(C(=O)NCCCOC(C)C)ccc2Sc2ccc(C)cc21 |  | 8.54 µM (active)
CCOC(=O)c1ccc(N2C(=O)c3n[nH]c(C)c3C2c2ccc(O)c(OC)c2)cc1 (centres undefined) |  | 7.51 µM (active)
CCCN(CCC)CCCNC(=O)Cn1ncc2c3ccccc3n(Cc3ccccc3)c2c1=O | -19.1 | 
Cc1ccc(C)c(N2CCN(C(=O)CCc3c(C)nc4c(c3C)c(=O)n(C)c(=O)n4C)CC2)c1 | -34.2 | 
O=C(CN1C(=O)CCn2nc(-c3ccccc3)cc21)NCc1ccccc1 | -8.68 | 
O=C(C1COc2ccccc2O1)N(Cc1cccnc1)c1nc2c(F)cc(F)cc2s1 (centres undefined) | -8.93 | 
Cc1cccc(Nc2nc(C)nc(N)c2S(=O)(=O)c2ccccc2)c1 | -24.8 | 
COc1cc(OC)cc(-c2nc3nc(C)c(CCC(=O)Nc4ccc(C)cc4)c(C)n3n2)c1 | 1.75 | 
Cc1cccc(NC(=O)CSc2nc(-c3ccco3)cc(C(F)(F)F)n2)c1C | -2.59 | 
O=C(CCc1nc(CN2CCN(S(=O)(=O)c3ccc(Cl)cc3)CC2)no1)N1CCCCC1 | -9.23 | 
CCOC(=O)C1=C(c2ccccc2)Nc2ncnn2C1c1ccc(Cl)cc1 (centres undefined) | -19.3 | 
Cc1cc(N2CCN(c3cccc(C(F)(F)F)c3)CC2)n2nc(-c3ccccc3)nc2n1 | 4.74 | 
O=C(Cn1ncc2c3ccccc3n(Cc3ccccc3)c2c1=O)NCc1ccccn1 | -17.6 | 
CCc1ccc(NC(=O)CSc2nc3c([nH]c4ccccc43)c(=O)n2-c2cccc(OC)c2)cc1 | -1.32 | 
Cc1cc(C)nc(NS(=O)(=O)c2ccc(NC(=O)c3cc(=O)c4ccc(C)c(C)c4o3)cc2)n1 | -33.5 | 
